# Laboratory results as given in PubChem BioAssay AID504408 (Broad Institute, 2011).
# About 5,200 (1.7%) of roughly 300,000 compounds were called active. The sample holds actives, similar compounds and a random draw of the others, so the mix is not that of the screen. Values without a mark were called inactive.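 The calls were made as follows: active = mean replicate activation of at least 50% with a set share of replicates each reaching 50%; inconclusive = only one of those two conditions met; inactive = mean below 50% and too few replicates reaching it.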
# Assay: HSF-1 response element luciferase induction – NIH3T3-HGL cells, MG132 stress, luminescence, single point, primary screen (AID 504408);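 also: 0% = median of the neutral control wells and 100% = twice that signal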
# Conditions: NIH3T3-HGL HSF-1 luciferase reporter, MG132, 8 h; at 9 µM; active compounds read high; 100% = twice DMSO control signal
row,Compound,activation
1,Cc1cc(=O)oc2c(C)c(OCC(=O)NCCc3ccc(S(N)(=O)=O)cc3)ccc12,-4.95%
2,Cc1ccccc1OCC(=O)NNC(=O)c1ccc(-n2cncn2)c([N+](=O)[O-])c1,4.89%
3,CCCC(=O)Nc1c(O)c2ccccc2[nH]c1=O,-31.5%
4,CCCOC(=O)Cc1c(O)c2ccccc2[nH]c1=O,-21.7%
5,Cc1ccc2c(=O)cc(C(=O)NCCc3ccc(S(N)(=O)=O)cc3)oc2c1C,62.8% (active)
6,CCOc1ccc(S(=O)(=O)NCCC(=O)N2CCCCCCC2)cc1,4.97%
7,COC(=O)c1c(C)oc2ccc(N(C(=O)Oc3ccccc3)S(=O)(=O)c3ccccc3)cc12,74.4% (active)
8,COc1ccc(C2=NN(C(=O)CCC(=O)O)C(c3cccs3)C2)cc1OC (configuration not stated),-7.93%
9,COc1ccc(NS(=O)(=O)c2ccc(C)c(C(=O)NNC(=O)c3csc(N4CCOCC4)n3)c2)cc1,4.38%
10,CCOC(=O)COc1ccc([N+](=O)[O-])cc1,9.19%
11,CCc1cc(C(N)=O)c(NC(=O)c2ccc(OC)cc2)s1,15.1%
12,CCCCn1c(N)c(N(CC(C)C)C(=O)c2cccc(S(=O)(=O)N3CCN(C(C)=O)CC3)c2)c(=O)[nH]c1=O,-4.85%
13,Cc1csc(=O)n1CC(=O)OCC(=O)N(CC(C)C)c1c(N)n(Cc2ccccc2)c(=O)[nH]c1=O,1.95%
14,CCCCn1c(N)c(N(CCOC)C(=O)CSCC(=O)Nc2cccc(C)c2)c(=O)[nH]c1=O,1.06%
15,CCN(C(=O)CSc1nnc(-c2ccc(OC(F)F)cc2)n1N)C1CCS(=O)(=O)C1 (configuration not stated),-15.1%
16,Cc1cc(OCC(=O)N(C)c2c(N)n(Cc3ccccc3)c(=O)[nH]c2=O)c(C(C)C)cc1Cl,-0.115%
17,C=CCOc1cccc(C2C(C(=O)c3ccc(C)o3)=C(O)C(=O)N2c2nnc(C)s2)c1 (configuration not stated),-4.03%
18,O=C(NCCS(=O)(=O)N1CCN(c2ccccc2)CC1)c1ccco1,4.49%
19,O=C(Cc1c(O)c2ccccc2[nH]c1=O)NCc1ccccc1,55.5% (active)
20,CCCCN(C(=O)c1ccc(C)o1)c1c(N)n(CCCC)c(=O)[nH]c1=O,12.2%
21,O=C(Nc1ccc2nc3n(c(=O)c2c1)CCCC3)c1ccc(Cl)nc1,3.58%
22,COc1ccc(C(=O)Nc2sc(C)c(C)c2CN2CCOCC2)cc1,399% (active)
23,COc1cc2ccccc2cc1C(=O)N1CCOCC1,-5.8%
24,Cc1ccc(NC(=O)c2csc3c2CCCC3)cc1,59.9% (active)
25,CCOc1ccc(S(=O)(=O)Nc2cccc(C(=O)NCC3(N4CCCCC4)CCCCC3)c2)cc1,-4.45%
26,COc1cccc(/C=C/C(=O)OCC(=O)N2CCCc3ccccc32)c1,-15.2%
27,Cc1ccc(C(=O)CN2C(=O)NC3(CCc4ccccc43)C2=O)c(C)c1 (configuration not stated),0.629%
